# Assay outcomes deposited in PubChem by Paczesny and Yang Labs, IUPUI and University of Michigan.
# Many of the other results were omitted from the sample, so hits are more common in it than they were.
# ST2 IL33 inh = inhibitors of human ST2 (IL1RL1) binding to IL-33, primary screen, biochemical, AlphaLISA | AlphaLISA ST2-Fc/biotin-IL-33 interaction, 1 h | 78,000 compounds, 2.3% hits | inhibition, % for hits at 17 µM | Interleukin-1 receptor-like 1 (Homo sapiens), Q01638; in the data active = inhibition above about 30%
# Target sequence (Q01638 whole entry, looked up): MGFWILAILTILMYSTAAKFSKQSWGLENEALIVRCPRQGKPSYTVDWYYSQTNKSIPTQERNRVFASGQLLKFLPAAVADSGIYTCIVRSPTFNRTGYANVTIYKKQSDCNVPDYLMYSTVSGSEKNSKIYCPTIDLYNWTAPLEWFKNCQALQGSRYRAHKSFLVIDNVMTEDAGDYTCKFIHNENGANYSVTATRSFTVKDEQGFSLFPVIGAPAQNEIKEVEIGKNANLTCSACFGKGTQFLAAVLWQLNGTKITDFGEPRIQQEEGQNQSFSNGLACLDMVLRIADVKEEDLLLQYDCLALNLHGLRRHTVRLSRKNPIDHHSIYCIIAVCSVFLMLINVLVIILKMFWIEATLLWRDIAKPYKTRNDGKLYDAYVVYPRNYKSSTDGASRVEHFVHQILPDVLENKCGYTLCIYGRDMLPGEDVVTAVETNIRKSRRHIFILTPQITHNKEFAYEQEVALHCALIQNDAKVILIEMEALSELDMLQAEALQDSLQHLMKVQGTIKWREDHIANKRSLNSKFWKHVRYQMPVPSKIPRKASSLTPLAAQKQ
# Numbers without * were called inactive; i = inactive; ! = a repeat was not active.
SMILES,ST2 IL33 inh
O=C(CN1C(=O)c2ccccc2S1(=O)=O)NC(NC1CCCC1)C(Cl)(Cl)Cl (configuration not stated),i
Cc1ccc(-n2ccnc2-c2ccc(C#CCCO)cc2)c(O)c1,i
CCCCOC(=O)Nc1ccc(OC)cc1[N+](=O)[O-],47%*
COc1ccc(-c2ncnn2-c2sc3c(c2C#N)CCCCC3)cc1OC,44%*
COc1cc(CN2CCC(C)CC2)c([N+](=O)[O-])cc1OC,i
CCOC(=O)C1C(=O)C=C(c2ccc(F)cc2)CC1c1ccccc1C (configuration not stated),i
NC1=C(N2CCCCC2)C(=O)c2ccccc2C1=O,71%*
Cc1ccc(-c2csc(Nc3ccc(F)cc3)n2)cc1,i
CCOC(=O)c1c(C)n(-c2ccc(OC)cc2)c2cc(Br)c(OC)cc12,i
CC(=O)Nc1cccc(-c2ccc(Cn3ccnc3)cc2)c1,i
N#Cc1c(-n2ncnc2-c2cccs2)sc2c1CCCCC2,44%*
CCCC(C)NC(=O)c1ccc(N(C)C)cc1 (configuration not stated),i
Cc1ccc(N(CC(=O)NC(C)c2nncn2C)S(C)(=O)=O)cc1 (configuration not stated),i
COc1ccccc1-c1cc(C(=O)Nc2sc3c(c2C#N)CCCC3)no1,i
COC(=O)C1=C(N)OC2=C(C(=O)CC(c3ccccc3)C2)C1c1ccc(Cl)cc1Cl (configuration not stated),i
CN1CCN(c2nc3c(c(=O)n(C)c(=O)n3C)n2CCSc2nc3ccccc3o2)CC1,i
CCc1cc(C(=O)NCc2c(C)ncc3c2CCN(C(=O)/C=C/c2cccc(F)c2)C3)n(C)n1,i
O=C(O)CCC(=O)N[C@H]1CCN2C(=O)c3cc(-c4ccccc4)ccc3NC(=O)[C@H]12,i
Cc1ccc(NC(=O)CNCc2scnc2-c2ccccc2)c(C)c1,i
COc1ccccc1-c1ccnc(N[C@H]2CO[C@H]3[C@@H]2OC[C@@H]3NC(C)=O)n1,i
O=C1NC(=O)/C(=C\c2ccc(-c3ccc(Cl)c([N+](=O)[O-])c3)o2)S1,69%*
O=C(Nc1cccc(Cl)c1)C(O)c1ccccc1 (configuration not stated),i
COCc1cc(C)nc(SCC(=O)c2ccc(Cl)cc2)c1C#N,30%*!
COc1ccc(OCCCN2CCCCCC2)cc1,43%*
Cc1csc(=Nc2ccccc2)n1CC(O)c1ccc([N+](=O)[O-])cc1 (configuration not stated),39%*
SMILES,ST2 IL33 inh
Cc1ccc(CSc2nc(-c3cccs3)nc3c2c(=O)n(C)c(=O)n3C)cc1,i
CC(C)c1ccc(NS(=O)(=O)c2ccc3c(c2)NC(=O)CC(=O)N3)cc1,i
Cc1c(NC(NC(=O)c2cccs2)C(Cl)(Cl)Cl)c(=O)n(-c2ccccc2)n1C (configuration not stated),i
Cc1ccn2c(Nc3ccc4c(c3)OCO4)c(-c3ccccn3)nc2c1,31%*
CCOCCOC(=O)C1=C(C)NC2=C(C(=O)C(C(=O)OC)C(C)C2)C1c1ccc(F)cc1 (configuration not stated),i
CCCCOc1ccc(OC(=O)c2sc3ncn(CC)c(=O)c3c2C)cc1,i
CCOc1ccc(C2C(C(=O)OC(C)C)=C(C)NC3=C2C(=O)C(C(=O)OC)C(C)C3)cc1 (configuration not stated),i
CCC1(CC)C(=O)NC(=O)N=C1N,i
COc1ccc(C(O)=C2C(=O)C(=O)N(CCCN(C)C)C2c2cccs2)c(C)c1 (configuration not stated),i
Oc1ccccc1-c1nnc2n1N=C(c1ccc(Cl)cc1)CS2,i
CN(C(=O)Cc1ccccc1)c1ccccc1,36%*
O=C1CSC(=Nc2ccc(C(=O)O)cc2)N1,i
O=[N+]([O-])c1ccccc1OCCOc1cccc2cccnc12,i
CC1=C(C(=O)N2CCOCC2)C(c2ccc(C)cc2)n2c(nc3ccccc32)N1 (configuration not stated),i
CC1(C)CC(=O)c2cc(OCC(=O)N3CCc4ccccc4C3)ccc2O1,i
O=S(=O)(Cc1noc([C@@H]2C[C@@H](O)CN2Cc2ccc(-c3ccccn3)cc2)n1)c1ccc(F)cc1,i
Nc1ncnc2c1ncn2CCOc1ccccc1,i
COc1ccc(CCNc2oc(COc3ccc(Cl)cc3)nc2C#N)cc1,38%*
Cc1sc2ncnc(SCC(=O)NC(Cc3ccccc3)C(=O)O)c2c1C (configuration not stated),i
Cc1nnc(Nc2cccc(C(F)(F)F)c2)[nH]c1=O,i
Cc1ccc(C(=O)Nc2nc3ccc4nc(C)sc4c3s2)cc1,i
CCN(CC)CCNC(=O)c1cc(=O)[nH]c2ccc(S(=O)(=O)N3CCCCCC3)cc12,i
